Bioassay records deposited in PubChem BioAssay by National Center for Advancing Translational Sciences (NCATS).
Only some compounds are listed: those with a hit (about 7.8% of all), similar ones and a draw of the others.
HCV inhibitor: blocks hepatitis C virus | Potency, µM (top dose mostly 41.8 µM), hits mostly inhibitors | Huh7.5.1 HCVcc-Cre infection, luciferase reporter, 44 h | 3.4% of 340,000 active; active = well fitted inhibition curve with a large enough effect; inconclusive = small, poorly fitted or top-dose-only effect, or another doubt; inactive = no such curve, though single readings can be large or run the other way
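Luciferase read-out (15 sec integration) after a 15 min room-temperature substrate step quantifies HCVcc-Cre infection. Cells, 1,000 per well, had compound added 4 h post-plating, then virus at ~0.5 moi, and were cultured 44 h.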
LASV entry inh: Lassa virus entry inhibition; Lassa virus pseudotype entry inhibition, cell reporter; 1.2% of 300,000 active; Potency, µM (titrated, usually from 37.9 µM), actives largely listed as inhibitors; calls by dose curve; tested in HEK293 cells; note: nearly all actives have a fitted effect of over 50% in size
Vaccinia mCherry: inhibitors of vaccinia virus infection (mCherry reporter signal); Potency, µM (top dose mostly 36.5 µM), usual class: inhibitors; Vaccinia virus mCherry reporter infection, fluorescence; 0.63% of 310,000 active; calls by dose curve; tested in A549 cells; note: nearly all actives have a fitted effect of over 35% in size
HCMV antiviral: human cytomegalovirus inhibition. activity change, negative = inhibition, % at 57.5 µM. HFF cells, HCMV-luciferase reporter, 72 h; stronger effect = lower value. 4.5% of 410,000 active; in the data active = activity change below about -60%; inconclusive = no clear call, values can overlap the other calls; inactive = above about -39%
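HFF cells seeded 16 h at 37C, treated with compounds, infected with luciferase-reporter HCMV at MOI 1 PFU/cell; luciferase read at 72 h post infection, normalized to buffer-only and Salinomycin controls.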
Marburg entry inh: Marburg virus entry inhibition | Marburg virus pseudotyped entry inhibition, cell reporter | Potency, µM (highest dose often 37.8 µM), hits mostly inhibitors | 1.8% of 300,000 active; calls by dose curve; tested in HEK293 cells
Vaccinia Venus: inhibitors of vaccinia virus (Venus reporter). Potency, µM (highest dose often 36.5 µM), hits mostly inhibitors. Vaccinia virus Venus reporter expression, fluorescence. 0.46% of 330,000 active. AID 720580; calls by dose curve; tested in A549 cells; note: nearly all actives have a fitted effect of over 30% in size
A number is an active result; - = inactive; ? = inconclusive; . = not tested or not shown; [ ] = dose if it differs, or a comment.

SMILES | HCV inhibitor | LASV entry inh | Vaccinia mCherry | HCMV antiviral | Marburg entry inh | Vaccinia Venus
CCS(=O)(=O)N1CCC2(CC1)OC(=O)C(C)=C2C(=O)NCc1ccccc1C | . | ? | - | - | . | -
O=C(CSc1nc(=O)[nH]c2c1CCCC2)NCc1ccc(F)cc1 | . | - | -[7.34 µM] | - | . | -[7.34 µM]
OCCC1CN(Cc2cnc(-c3ccc(Cl)cc3)nc2)CCN1C1CCCCC1 (configuration not stated) | 12.6µM | . | . | ? | . | .
CCC(C)n1ncn(-c2ccc(N3CCN(c4ccc(OCC5COC(Cn6cncn6)(c6ccc(Cl)cc6Cl)O5)cc4)CC3)cc2)c1=O (configuration not stated) | ? | . | - | -65.6 | . | ?
O=C(c1ccco1)N1CCN(c2ncnc3scc(-c4ccc(F)cc4)c23)CC1 | ? | ? | - | - | ? | -
CCOc1cc(C=C(C(=O)OC)C(=O)OC)ccc1OCc1ccc([N+](=O)[O-])cc1 | 7.94µM | 3.55µM | . | - | 2.82µM | 10µM
Nc1ncnc2c1c(-c1ccc(Oc3ccccc3)cc1)cn2C1CCCC1 | ? | ? | - | -64 | ? | ?
CC(=O)C1=C(c2ccc(Cl)cc2)N(C(C)=O)n2c(nnc2C2CCCCC2)S1 | . | ? | - | - | . | -
C=CC(=O)Nc1cccc(Oc2ccnc3[nH]ccc23)c1 | -[8.37 µM] | . | ? | . | . | 5.6µM
COc1cccc(NC(=O)C(=O)NCC2CCCN2S(=O)(=O)c2ccccc2)c1 (configuration not stated) | 11.2µM | ? | - | - | ? | -
O=C(CCC1CCCC1)N1CCc2c([nH]c3ccccc23)C1c1ccc(F)cc1 (configuration not stated) | . | 5µM | - | -84 | . | -
COc1cc2c(cc1NC(=O)CC1SC(N3CCCC3)=NC1=O)oc1ccccc12 (configuration not stated) | 11µM | - | ? | - | ? | ?
CCOC(=O)N1CCN(C(=O)COc2cccc3c2CCN(Cc2ccc(F)cc2)C3=O)CC1 | ? | - | ? | -66.7 | ? | -
COc1cccc(N2CCN(C(=O)c3ccc(Cn4c(=O)[nH]c5cc(OC)c(OC)cc5c4=O)cc3)CC2)c1 | . | - | - | - | ? | -
CCN(CC)CCCOC(=O)C(OC(C)C)(c1ccccc1)c1ccccc1 | 7.1µM | 16µM | . | - | 12µM | .
Cc1cccc(Cn2c(=O)n(-c3cc(C)cc(C)c3)c(=O)c3oc4ccccc4c32)c1 | . | - | - | - | . | -
CCOc1ccccc1NC(=O)N1CC(CC)Oc2ccccc21 (configuration not stated) | . | - | - | - | . | -
O=C(O)Cn1nc(N2CCN(c3ccccc3)CC2)ccc1=O | . | - | - | - | - | -
COc1ccc(Nc2cc(C(=O)NCCCN(C)Cc3ccccc3)c3ccccc3n2)cc1OC | . | - | - | -100 | . | -
O=C(CNC(=O)c1ccccc1)OCC(=O)c1ccccc1 | . | . | - | . | . | -
Cc1cc(C)c2cccnc2c1O | . | . | - | . | . | -
COc1ccc(N(CC(=O)Nc2ccccc2F)S(=O)(=O)c2ccc(C)c([N+](=O)[O-])c2)cc1 | ? | ? | ? | ? | ? | -
COCC=CC1=CC2=CC(=O)C(C)(OC(=O)c3cnc4ccccc4n3)C(=O)C2=CN1Cc1ccc(OC)cc1 (configuration not stated) | . | . | . | . | - | .
Cc1nc2ccccc2nc1OCC(=O)NCc1ccc2c(c1)OCO2 | - | ? | - | - | - | -
Cc1cc2n(n1)C(c1c[nH]c3ccccc13)Nc1ccccc1-2 (configuration not stated) | 4µM | - | ? | . | ? | -
SMILES | HCV inhibitor | LASV entry inh | Vaccinia mCherry | HCMV antiviral | Marburg entry inh | Vaccinia Venus
COc1ccc(CCNC(=O)C(=O)NCC(c2ccco2)S(=O)(=O)c2ccccc2)cc1 (configuration not stated) | . | - | - | - | . | -
CCCCN(C)CCCNC(=O)c1cc(Nc2ccc(OC)c(OC)c2)nc2ccccc12 | ? | . | . | - | . | .
O=C(C=P(c1ccccc1)(c1ccccc1)c1ccccc1)c1ccccc1-c1ccccc1C(=O)C=P(c1ccccc1)(c1ccccc1)c1ccccc1 | ? | 2.24µM | ? | -98.4 | ? | 3.55µM
CC(=O)c1cccc(S(=O)(=O)NCCc2csc3nc(-c4ccc(F)cc4)nn23)c1 | . | - | - | - | . | -
CCc1nc(CN2CCN(c3ccc(C(F)(F)F)cn3)CC2)c(C)[nH]1 | 10µM | . | . | - | . | .
Cc1ccc(NC(=S)Nc2ccccn2)c(C)c1 | ? | ? | - | - | 4µM | -
COc1cc(OC)cc(C(=O)Nc2cccc(NC(=O)c3ccccc3)c2)c1 | 10µM | ? | - | - | ? | -
CCc1ccc(CNC(=O)c2ccc3c(c2)nc2n3CCCCC2)cc1 | . | ? | - | - | . | -
CCOc1ccc(N=Nc2ccc(O)c3ncccc23)cc1 | 7.9µM | - | ? | -87 | ? | -
COc1cc2c(NC3CCN(C)CC3)nc(N3CCCN(C)CC3)nc2cc1OCCOCCN(C)C | . | . | - | . | . | -
CCOc1cccc(/C=N/NC(=S)Nc2ccccc2[N+](=O)[O-])c1O | - | . | . | -70 | . | .
C/C=N\NC(=O)COc1cc(C)ccc1C | - | - | - | -60.1 | - | -
Cc1ccc(/C([O-])=C(/C(=S)NCc2ccc3c(c2)OCO3)[n+]2ccc(N(C)C)cc2)c(C)c1 | - | ? | - | -70 | - | -
Cc1cccc(N=Nc2ccc(O)c3ncccc23)c1 | 5.6µM | ? | 14µM | -102 | 4.5µM | ?
Cc1ccccc1NC(=O)C(C)OC(=O)C1CC(=O)N(Cc2ccco2)C1 (configuration not stated) | - | . | . | -102.1 | . | .
CCC(C)n1c(=N)c(S(=O)(=O)c2ccccc2)cc2c(=O)n3ccccc3nc21 (configuration not stated) | . | - | - | - | - | -
Cc1cc2c(=O)n(Cc3ccco3)c(SCC(=O)c3ccc(Cl)s3)nc2s1 | ? | ? | . | -65 | ? | .
O=[N+]([O-])c1ccc(-c2ccc(/C=N/n3cnnc3)o2)c(Br)c1 | - | . | . | -90 | . | .
CCOC(=O)N1CCN(c2c(NCCN(C)Cc3ccccc3)c(=O)c2=O)CC1 | - | . | - | - | . | -
O=C(NCCCN1CCCC1)c1ccc2c(Cl)c3c(nc2c1)CCCC3 | 11µM | ? | - | -73 | 5.6µM | ?
Cc1nn(C)c(C)c1CN(Cc1nc(CCC(C)C)no1)C(C)C | 1µM | ? | - | -83 | ? | -
Cc1ccc(CN2[C@H]3CCCC[C@@H]3OCCS2(=O)=O)cc1 | . | . | - | . | . | -
COc1ccc(NC(=S)NC(=O)c2ccc3c(c2)OCCO3)cc1 | - | - | - | - | ? | -
COc1ccc(CCN(C)c2ccc(S(=O)(=O)N3CCCC3)cc2[N+](=O)[O-])cc1OC | ? | ? | - | ? | - | -
CCOc1cccc(CN(C)CC2CCCN(CCc3ccc(Cl)cc3)C2)c1O (configuration not stated) | 5µM | . | . | - | . | .
Cc1ccc(S(=O)(=O)Nc2ccc3c(c2)C(=O)N([C@@H](C)CO)C[C@@H](C)[C@@H](CN(C)CC2CC2)OCCCC[C@@H](C)O3)cc1 | . | . | - | - | . | -
COc1ccc(N2CCN(C(=O)CCCN3C(=O)c4cccc5cccc(c45)C3=O)CC2)cc1 | ? | ? | . | - | ? | .
COC(=O)c1c(-c2cc(OC)cc(OC)c2)sc2ccc(OC)cc12 | 13µM | . | - | - | . | -
